Measured values taken from PubChem BioAssay AID1030 (National Center for Advancing Translational Sciences (NCATS), 2008).
Among all 220,000 compounds or so, about 16,000 (7.3%) were called active. Roughly 25% stayed inconclusive and do not appear here. Calls follow the shape of the dose curve; as a rule, active = well fitted inhibition curve with a large enough effect (not every such curve was filed as active); inconclusive = small, poorly fitted or top-dose-only effect, or another doubt; inactive = no such curve, though single readings can be large or run the other way. This excerpt belongs to a sample that is enriched for actives.

These compounds were tested against Aldehyde dehydrogenase 1A1 (Homo sapiens) (UniProt P00352) (assay: qHTS Assay for Inhibitors of Aldehyde Dehydrogenase 1 (ALDH1A1)). Conditions: Purified ALDH1A1, NADH fluorescence, propionaldehyde substrate; series mostly up to 75.3 µM; activity, negative = inhibition: at the top concentration.
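For activity, negative = inhibition in this document: plate controls were no enzyme wells and a reference inhibitor.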
Potency is read from the fitted curve at half-maximal effect.

Aldehyde dehydrogenase 1A1 (Homo sapiens), sequence (P00352 whole entry, looked up): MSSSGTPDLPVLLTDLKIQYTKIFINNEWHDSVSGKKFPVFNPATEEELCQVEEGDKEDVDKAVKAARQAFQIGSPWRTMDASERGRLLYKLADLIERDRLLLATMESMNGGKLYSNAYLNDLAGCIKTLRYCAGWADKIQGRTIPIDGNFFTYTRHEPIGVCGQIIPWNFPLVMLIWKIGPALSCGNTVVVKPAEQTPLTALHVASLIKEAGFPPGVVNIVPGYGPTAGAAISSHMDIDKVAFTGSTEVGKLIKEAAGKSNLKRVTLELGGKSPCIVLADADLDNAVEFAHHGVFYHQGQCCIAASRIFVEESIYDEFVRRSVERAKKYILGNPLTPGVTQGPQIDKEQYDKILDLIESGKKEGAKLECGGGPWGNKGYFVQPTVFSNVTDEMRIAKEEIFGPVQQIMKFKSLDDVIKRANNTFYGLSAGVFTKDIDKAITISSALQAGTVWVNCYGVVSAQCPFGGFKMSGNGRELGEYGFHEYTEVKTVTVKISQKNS

activity, negative = inhibition, inactive:
CCC1CCCCN1C(=O)CSc1nc(C)cc(C)n1 (centres undefined) -4.6%
CCOC(=O)C1(S(=O)(=O)c2ccccc2)CCN(Cc2ccccc2)CC1 -3.31%
COc1ccc(C(=O)COC(=O)c2nn(C)c(=O)c3ccccc23)c(OC)c1 4.94%
N=C1C(c2nc3ccccc3[nH]2)=C(O)CN1NC(=O)c1c[nH]c2ccccc12 8.77%
COc1c(C)cc(C(=O)C2CCCN(S(=O)(=O)c3c(C)noc3C)C2)cc1C (centres undefined) -2.76%
CSCCC(=O)N1CCCC(CNC(=O)c2ccccc2Cl)C1 (centres undefined) 5.62%
COc1ccc(CC(NC(C)=O)C(=O)NC2CCN(C(=O)C3CC3)CC2)cc1OC (centres undefined) 5.16%
O=C(Nc1ccc(C(=O)O)cc1)/C(=C/c1ccc([N+](=O)[O-])cc1)NC(=O)c1ccccc1 3.09%
COc1ccc(NC(=O)CN2CCN(S(=O)(=O)c3ccc(F)cc3)CC2)cc1Cl -1.89%
CSC1=N/C(=C\c2ccc3c(c2)OCO3)C(=O)S1 13.1%
C[C@H](NC(=O)c1ccccc1Cl)C(=O)OCCOc1cccc(Cl)c1 4.04%
Cc1ccc(S(=O)(=O)N(C)CC(=O)NC2CCCC2)cc1 -2.42%
Oc1ccccc1N1CCN(C(=S)NCc2ccccc2)CC1 -6.52%
Cc1nc2ccccc2c(=O)n1CCCn1ccnc1 12.8%
Cc1ccc(Cl)c(NC(=O)CN(C)CC(=O)Nc2ccc(F)c(F)c2F)c1Cl 8.7%
O=C(Nc1cccnc1)c1ccc2c(c1)OCO2 3.17%
CCC(C(=O)OCC(=O)Nc1ccc(C(=O)Nc2ccc(OC)cc2)cc1)c1ccccc1 (centres undefined) 3.04%
Cc1cc(CNC(=O)c2cccc([N+](=O)[O-])c2)c2ccccc2n1 1.21%
O=C(COc1cccc2ccccc12)Nc1cc(S(=O)(=O)N2CCOCC2)ccc1N1CCOCC1 -7.3%
O=C(CSc1ccccc1F)NC1CCS(=O)(=O)C1 (centres undefined) 3.62%
CN(C)CC(C)(C)CNC(=O)c1cc(Br)cc(Br)c1O -13.5%
CC1(C)OC(=O)C(=CNC(CO)C(=O)O)C(=O)O1 (centres undefined) 6.92%
Cc1ccc(SCCC(=O)Nc2cc(C)on2)cc1 -1.48%
O=C(CCN1CCN(c2ccccc2)CC1)NNC(=S)Nc1ccccc1 -6.58%
Cc1cc([N+](=O)[O-])nn1Cc1ccc(F)cc1 -5.09%
CC(C)(C)N(CC#CCC(O)(c1ccccc1)C1CCCC1)CCO (centres undefined) 1.5%
CCOc1ccc2sc(NS(=O)(=O)c3ccc(N)cc3)nc2c1 6.19%
CCCNC(=O)c1c(Cl)cnn1-c1ccc(C)cc1 0.157%
Cc1ccc(S(=O)(=O)NC2(C(F)(F)F)NC(=O)N(CCc3ccccc3)C2=O)cc1 (centres undefined) 11.8%
Cc1cccc(-n2c(Cc3cc(=O)[nH]c(=O)[nH]3)nnc2SCC(=O)Nc2cccc(C(F)(F)F)c2)c1 -2.03%
CCOC(=O)CSC1=C(C#N)C(c2sccc2C)CC(=O)N1 (centres undefined) 17.5%
CCOc1ccc(/C=N/Nc2nncc(-c3ccccc3)n2)cc1OC 0.413%
Cc1nn(C)c(C)c1S(=O)(=O)N1CCC(CO)(Cc2ccc(Cl)cc2)CC1 7.34%
CC(=O)Nc1ccc(NC(=O)COc2ccc(S(=O)(=O)NC(C)c3ccccc3)cc2)cc1 (centres undefined) 7.35%
CCO[C@H]1OC(C(=O)NCc2ccccc2)=C[C@@H](c2coc3ccccc3c2=O)[C@@H]1CCCO -0.194%
CCOC(=O)Nc1ccccc1N1C(=O)c2ccccc2C1=O 10.7%
COc1ccc(Cl)cc1NC(=O)NC(C)C(C)(C)C (centres undefined) 10.4%
CC(C)Nc1nnc(SCC(=O)/C=C2\N(C)c3ccccc3C2(C)C)s1 -2.25%
COc1cccc(-n2c(Cc3cc(=O)[nH]c(=O)[nH]3)nnc2SCC(=O)Nc2ccccc2)c1 -2.15%
O=[N+]([O-])c1cc(S(=O)(=O)Nc2cccc(Cl)c2)ccc1N=Nc1c(O)[nH]c2ccccc12 7.9%
CCOc1cc(C(=O)OCC(=O)Nc2cccc(C)c2)ccc1OCC(=O)N1CCOCC1 26.8%
Cc1ccc(OCCCC(=O)N2CCOCC2)c(C)c1 -7.47%
O=C(Nc1cccc([N+](=O)[O-])c1)Nc1ccc(Cl)cn1 11.7%
Cc1cc(C)n(-c2ccc3nncn3n2)n1 9.72%
CC(C)(C)C(=O)N(Cc1ccccc1)c1ccccn1 -3.2%
Cc1cccc(OCc2ccc(C(=O)Nc3ccc(F)cc3)cc2)c1 7.42%
CCCCCCCCC(=O)NCCOc1ccccc1 3.47%
Cc1cccc(CN2CCN(Cc3cnn(-c4ccccc4F)c3)CC2CCO)n1 (centres undefined) -3.37%
CCCCC(CC)CNC(=O)CCCCn1c(=O)[nH]c2ccsc2c1=O (centres undefined) 0.924%
O=C1NC2(CCCCCC2)C(=O)N1CCS(=O)(=O)Oc1ccccc1 -2.26%
OCCC1CN(Cc2cccc(O)c2)CCN1CCc1ccccc1 (centres undefined) 14.4%
O=C(/C=C/c1ccc(Cl)cc1)Nc1ccc(S(=O)(=O)Nc2ncccn2)cc1 1.56%
O=C(Nc1ccccc1C(=O)N1CCOCC1)c1ccc(Cl)cc1 5.03%
CC1(C)C(C=C(Cl)Cl)C1C(=O)N(Cc1ccc(Cl)cc1)C1CCS(=O)(=O)C1 (centres undefined) -1.61%
Cc1cc(C)c(S(=O)(=O)N2CCOCC2)cc1C 8.64%
Cc1cccc(NC(=O)c2ccc3nsnc3c2)c1C -4.39%

Potency, active:
N#Cc1c(NC(=O)CSc2nc3ccccc3c(=O)n2Cc2ccco2)sc2c1CCCC2 25.1 µM
S=C(NCc1ccc2c(c1)OCO2)NCc1ccco1 20 µM
CCCCNC(=O)CSc1nc2ccc(NC(=O)CSc3nnc(COc4ccccc4C)n3C)cc2s1 3.55 µM
CCc1ccc2ncc(C(=O)c3ccccc3)c(N3CCOCC3)c2c1 4.47 µM
O=[N+]([O-])c1ccc(NCCCO)c(C(F)(F)F)c1 15.8 µM
CCOC(=O)CSc1nc2c(c(=O)n(C)c(=O)n2C)n1Cc1ccccc1F 39.8 µM
Cc1noc(/C=C/c2ccco2)c1S(=O)(=O)N1CCC(C(=O)Nc2ccc(Cl)cn2)CC1 15.8 µM
COc1ccc2c(CN3CCN(S(=O)(=O)c4cccs4)CC3)cc(=O)oc2c1 14.1 µM
Cc1ccc(CSCC(N)C(=O)O)cc1 (centres undefined) 31.6 µM
COc1c2c(cc3occ(-c4ccc5c(c4)OCO5)c(=O)c13)OC(C)(C)C=C2 14.1 µM
COC(=O)C(C)Sc1nc2c(c(=O)n(C)c(=O)n2C)n1Cc1cccc(C)c1 (centres undefined) 12.6 µM
CS(=O)(=O)c1ccc2nnn(OCC(=O)Nc3cccc(C#N)c3)c2c1 10 µM
Cc1nc(-c2ccccc2)sc1C(=O)/C=C/c1ccccc1 3.55 µM
CCCCN=C1C([N+](=O)[O-])=CC=C2C1=NC1(CCCCC1)N2O 1.41 µM
CN1CC(c2ccccc2)C2(COc3ccccc3C2=O)C12C(=O)Nc1ccccc12 (centres undefined) 7.94 µM
CCOC(=O)N1CCN(C(c2cccnc2)c2ccc3cccnc3c2O)CC1 (centres undefined) 1.58 µM
COc1ccc(OCc2n[nH]c(=S)n2N)cc1 4.47 µM
CCSC1=C(C#N)C(=O)n2c1cc1c2CCCC1 4.47 µM
